# Source: PubChem BioAssay (National Center for Advancing Translational Sciences (NCATS))
# Only some compounds are listed: those with a hit (about 8.8% of all), similar ones and a draw of the others.
# KB-V1 cytotox: KB-V1 MDR subline cytotoxicity; AID 1347076; Potency, µM (top dose mostly 46.1 µM), most hits filed as cytotoxic; 3.4% of 400,000 active; KB-V1 MDR cells viability, CellTiter-Glo, 72 h; note: nearly all actives have a fitted effect of over 60% in size
#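 Readout: CellTiter-Glo luminescence, 10 min after addition. Cells: KB-V1 MDR subline, 72 h at 37 degrees C with compound. Analysis: corrected, normalized data fitted to concentration-effect curves.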
# IL1B secr inh: inhibitors of inflammasome signaling (IL-1 beta secretion) | THP-1 LPS/ATP IL-1B secretion, AlphaLISA, 16 h; active compounds read low | activity change, % at 57.5 µM | 4.7% of 360,000 active | AID 743279; in the data active = activity change below about -50%; inconclusive = mostly about -30% to -49%
#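 Secreted IL-1B measured by AlphaLISA bead assay after 16 h compound exposure of THP-1 cells; compounds (final up to 57.5 uM) added 1 h before LPS (250 ng/mL) and ATP (1.25 mM) stimulation; lower signal means less secretion.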
# HT1080NT lethal: kills 2HG-producing HT-1080-NT fibrosarcoma cells; HT-1080-NT fibrosarcoma viability, CellTiter-Glo ATP luminescence, 48 h; Potency, µM (doses to about 46.1 µM), actives largely listed as cytotoxic; 1.6% of 360,000 active; AID 686970;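 note: NT is the 2HG producing partner of a matched IDH1 knockdown line; nearly all actives have a fitted effect of over 55% in size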
#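 A 48-hour cytotoxicity screen used HT-1080-NT cells plated 2 hours before compound delivery. ATP-based CellTiter-Glo luminescence measured viability, normalized to DMSO and no-cell controls.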
# KB-3-1 cytotox: KB-3-1 parental cell cytotoxicity. KB-3-1 viability, CellTiter-Glo ATP luminescence, 72 h. AID 1347075. 1.4% of 400,000 active. Potency, µM (doses to about 46.1 µM), usual class: cytotoxic; note: nearly all actives have a fitted effect of over 60% in size
#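 Parental KB-3-1 adenocarcinoma cells in phenol-red-free DMEM with 10% FBS were pin-treated with compounds at several concentrations, incubated 72 h at 37 °C, and viability read by CellTiter-Glo luminescence; concentration-effect curves were fitted after normalization.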
# HT1080 IDH1KD tx: HT-1080 IDH1 knockdown cell toxicity (counter line). AID 686971. 2% of 360,000 active. Potency, µM (doses to about 46.1 µM), hits mostly cytotoxic. HT-1080 IDH1 knockdown viability, ATP luminescence, 48 h
#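 In this qHTS, HT-1080 cells depleted of IDH1 are exposed for 48 h at 37 °C to compound titrations. Toxicity is scored from CellTiter-Glo luminescence, with DMSO as full viability and medium alone as none.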
# Numbers stand for hits; 0 = inactive; ? = inconclusive; - = not tested or not shown; [ ] = another dose, or the depositor's remark. Unless noted, calls come from the whole dose curve; as a rule, active = well fitted curve in the direction sought with a large enough effect; inconclusive = small, poorly fitted or top-dose-only effect, or another doubt; inactive = no such curve, though single readings can be large; an effect the other way counts as inactive or inconclusive.
SMILES,KB-V1 cytotox,IL1B secr inh,HT1080NT lethal,KB-3-1 cytotox,HT1080 IDH1KD tx
CN(C)CCCNCC(=O)NN(c1ccccc1)c1ccccc1,0,0,0,0,0
COC(=O)c1ccccc1NC(=O)c1c(NC(=O)c2ccco2)sc2c1CCC(C(C)(C)C)C2 (stereo unspecified),0,-,-,0,-
Cc1cc(C)c(NC(=O)COC(=O)c2cccc3c2C(=O)c2ccccc2C3=O)c(C)c1,?,?,0,?,0
O=C(NC1CCCCC1)c1sc(=S)n2c1[nH]c(=O)c1ccccc12,21µM,0,?,?,?
N#Cc1c(SCc2ccccc2)sc(C(=O)c2ccccc2)c1N,0,0,?,0,0
Cc1ccc(NC(=O)CN2CCC(Cc3ccccc3)CC2)cc1S(=O)(=O)N(C)C,?,-54,?,0,?
COc1cc(-c2nc3cnccn3c2Nc2ccc(C(C)C)cc2)ccc1O,0,-81,?,0,?
COC(=O)/C=C/C(=O)Nc1ccc(O)c(Cl)c1,0,-99,0,0,0
CS(=O)(=O)N(CC(=O)N1CCN(c2cccc(Cl)c2)CC1)C1CCCCC1,?,0,0,0,0
Cc1ccc(S(=O)(=O)N(C)C[C@@H]2OCc3cnnn3CCCC(=O)N([C@@H](C)CO)C[C@H]2C)cc1,0,0,0,0,0
COc1ccc(CN2CCN(C(=O)c3cccc4ccccc34)CC2)cc1OC,0,0,0,0,0
N#C/C(=C\c1ccccc1C(=O)O)c1nc2ccccc2[nH]1,0,0,0,0,0
O=C(NN=Cc1ccc2c(c1)OCO2)C1CC1,0,0,0,0,0
O=C1CCCc2c1sc1nc3n(c(=O)c21)CCCCC3,0,0,0,0,0
Cc1ccc2nc3cc([N+](=O)[O-])cc([N+](=O)[O-])c3cc2c1,?,-73,0,?,0
COc1ccc(C2=NOC(C(=O)N3CCCc4ccccc43)C2)cc1 (stereo unspecified),13µM,0,0,0,?
COc1ccc2nc(C)cc(N/N=C/c3cccc(OC)c3O)c2c1,?,-99,?,0,16µM
CCOC(=O)C1CCCN(C(=O)c2cc(COc3ccc(C)nc3)on2)C1 (stereo unspecified),16µM,0,0,0,0
Cc1cc(NC(=O)CSc2nc(-c3ccco3)cc(C(F)(F)F)n2)no1,?,0,0.58µM,0.82µM,0.52µM
N#CC1=C(N)N(c2ccccc2)C2=C(C(=O)CCC2)C1c1ccsc1 (stereo unspecified),?,0,11.2µM,0,?
CCOc1cc(/C=N/Nc2nc(N3CCCC3)nc(N3CCCC3)n2)ccc1O,?,0,0,0,0
Cc1ccc(Cl)cc1N1CCN(C(=O)CN(C2CCCCC2)S(C)(=O)=O)CC1,0,?,0,?,21µM
CCOc1ccccc1NC(=O)C1=C(C)Nc2ncnn2C1c1ccc(C)o1 (stereo unspecified),0,-,-,0,-
CC(C)(C)OC(=O)N1CCC[C@H]1C(=O)N1CCC[C@H]1C(=O)NCc1ccncc1,0,0,0,?,0
O=C(NC(=S)Nc1ccc(N2CCOCC2)cc1)c1ccco1,16µM,0,0,0,0
SMILES,KB-V1 cytotox,IL1B secr inh,HT1080NT lethal,KB-3-1 cytotox,HT1080 IDH1KD tx
Cn1cccc1C(=O)NCc1ccc(S(N)(=O)=O)cc1,0,0,0,0,0
Cc1ccc([C@H]2C[C@H](n3cc(C4CC4)nn3)[C@@H](O)CN2C(=O)C2CCCCC2)cc1,0,0,0,0,0
Cc1c(NC(=O)C(F)(F)F)ccc2nc3c(=O)n(C)c(=O)n(C)c3nc12,13µM,-,-,0,-
CCN(CC(=O)Nc1ccc(N2CCOCC2)cc1)C(=O)c1ccc(C(F)(F)F)cc1,?,-57,?,0,0
COc1ccc(C2C(C#N)=C(N)Oc3c2ccc2cccnc32)cc1OC (stereo unspecified),0,0,?,2.59µM,0.651µM
Cc1ccc(NC(=O)c2ccc3c(c2)C(=O)N(CC2CCCO2)C3=O)cc1C (stereo unspecified),0,0,0,0,0
Cc1cc(C)nc(Nc2ccc(O)cc2)n1,0,0,0,0,0
COc1ccc(NC(=O)COC(=O)Cc2cccs2)cc1Cl,0,0,0,0,0
O=C(Nc1cccc(OC(F)(F)F)c1)C1Cc2c(-c3cccc(F)c3)ccnc2O1 (stereo unspecified),?,-89,?,?,?
O=C1/C(=C\c2ccccc2)CCc2c1[nH]c1ccccc21,?,?,7.3µM,1.3µM,12µM
CCOc1ccccc1-c1nc(C(N)=O)c2c(n1)n(-c1ccc3c(c1)OCO3)c(=O)n2C,0,-,-,0,-
COc1ccc2oc3cc(C)[n+]([O-])c(-c4ccc(C)cc4)c3c2c1,5.8µM,0,0,?,0
COc1ccc(/C=N/Nc2nnc(C)n2N)cc1OC,0,0,?,0,?
COc1cc(-c2coc3c(C(=O)NC4CCCCC4)cccc23)ccc1O,0,?,16.4µM,0,20.6µM
CCOC(=O)COc1cccc2c(=O)n(CC(=O)N3CCc4ccccc43)ccc12,0,0,0,0,0
CC(C)(C)OC(=O)NCCCC[C@H](NC(=O)c1[nH]cnc1C(=O)N[C@@H](Cc1ccccc1)C(=O)OC(C)(C)C)C(=O)OC(C)(C)C,0,-55.7,0,?,0
c1ccc(Nc2c(-c3ccco3)nc3ccccn23)cc1,0,?,0,0,0
O=C1c2ccccc2-c2onc3ccc(NCCCn4ccnc4)c1c23,?,-97,?,0,?
CCc1ccc(NC(=O)CSc2nnc(-c3nonc3NC(C)=O)n2-c2ccccc2)cc1,0,-,-,0,-
NNC(=O)c1[nH]c2ccc(Br)cc2c1-c1ccccc1,?,0,9.2µM,?,15µM
CC1CCCCN1CCCNc1ccc(C(CC(N)=O)NC(=O)Cc2cccc3ccccc23)cc1[N+](=O)[O-] (stereo unspecified),?,0,0,0,0
COc1ccc(N2CC(NC(=O)C3CC3)CC2=O)cc1OC (stereo unspecified),?,-,-,0,-
CNC(C)C(=O)NC(C(=O)N1CCCC1C(=O)NC1CCCc2ccccc21)C(C)C (stereo unspecified),0,0,0,0,0
COCC(C)NC(=O)CCSc1nc(-c2ccc(OC)cc2)cc(C(F)(F)F)n1 (stereo unspecified),?,-57,0,0,0
CCN1CCN(CCCNC(=O)c2ccc3c(Cl)c4c(nc3c2)CCCC4)CC1,0,-,26µM,?,?
Cc1cnc(C(=O)OC(C(=O)c2c[nH]c3ccccc23)c2ccccc2)cn1 (stereo unspecified),0,0,0,0,0
c1ccc(-c2nc(-c3ccco3)n3ccccc23)cc1,0,-92,0,0,0
Cc1ccc(NC(=S)NNC(=S)Nc2ccc(C)cc2)cc1,?,0,0,3.66µM,0
CCc1ccc(CN2CCC(n3nccc3NC(=O)c3ccccc3Cl)CC2)cc1,18.4µM,-50.3,0,0,0
